Measurements: PubChem BioAssay AID686979 (National Center for Advancing Translational Sciences (NCATS), 2013)
Hit rate of the full screen: of about 420,000 compounds, about 50,000 (12%) were called active. Roughly 26% stayed inconclusive and do not appear here. The sample as a whole holds a higher share of actives than the screen did. Values without a mark were called inactive. Calls come from the whole dose curve; as a rule, active = well fitted inhibition curve with a large enough effect; inconclusive = small, poorly fitted or top-dose-only effect; inactive = flat fitted curve, though single readings scatter.

Experiment: qHTS for Inhibitors of human tyrosyl-DNA phosphodiesterase 1 (TDP1): qHTS in cells in presence of CPT; note: nearly all actives have a fitted effect of over 55% in size
Conditions: chicken DT40 Tdp1-/-;hTDP1 cells + 20 nM CPT, ATP luminescence, 48 h; series mostly up to 46.2 µM; activity change, negative = growth inhibition: at the top concentration
Procedure, shortened: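 Cell growth measured by CellTiter-Glo luminescence after a minimum 48 h, 37 C compound exposure with 20 nM CPT in Tdp1-knockout DT40 cells stably expressing hTDP1, seeded 400/well; qHTS titration format.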
% is set by controls: 0 for no effect and ±100 for the full control effect; potency is the fitted concentration of half-maximal effect.

Structure (SMILES)	activity change, negative = growth inhibition	Potency
O=C(CSC1CC(=O)N(CCc2ccccc2)C1=O)Nc1ccc(Cl)cc1 (configuration not stated)	-10.4% (inactive)	–
Cc1ccc(O)c(NC(=O)c2cc(-c3ccco3)on2)c1	6.69% (inactive)	–
COc1ccccc1OCCCCCCN1CCN(C)CC1	-6.86% (inactive)	–
CCOc1ccc(NC(=O)C/C(C)=N/NC(=O)Cc2cccs2)cc1	17.8% (inactive)	–
CNC[C@H]1OCc2cnnn2CCCC(=O)N([C@H](C)CO)C[C@@H]1C	6.39% (inactive)	–
CC(=O)O[C@H]1c2ccccc2-c2ccccc2[C@@H]1OC(C)=O	6.3% (inactive)	–
Cc1ccc(S(=O)(=O)N(C)c2ccc(OCC(=O)OCC(=O)N(CC#N)c3ccccc3)cc2)cc1	4.22% (inactive)	–
CCOc1ccc(NC(=O)CC2C(=O)N(c3ccccc3)C(=O)N2CCOC)cc1 (configuration not stated)	7.81% (inactive)	–
CCCOc1ccc(N2CC(C(=O)Nc3ccccn3)CC2=O)cc1 (configuration not stated)	-0.824% (inactive)	–
O=[N+]([O-])c1ccc(N2CCOCC2)cc1	-4.01% (inactive)	–
COc1cc(NC(=O)c2cc3ccc4cccnc4c3[nH]2)cc(OC)c1OC	3.24% (inactive)	–
COc1cc(-c2n[nH]c(=S)n2Cc2ccccc2)cc(OC)c1OC	0.202% (inactive)	–
CC(=O)c1ccc(NC(=O)C(C)OC(=O)c2ccc(NS(=O)(=O)c3ccc4[nH]c(=O)[nH]c4c3)cc2)cc1 (configuration not stated)	1.01% (inactive)	–
CC(C)(C)NC(=O)Cn1cnc2cc([N+](=O)[O-])ccc2c1=O	5.47% (inactive)	–
C/C(=N\NC(=O)C1(C)CC1(Br)Br)c1ccc(C)cc1C (configuration not stated)	-18.8% (inactive)	–
CCOc1ccc(N2C(=O)Nc3ccccc3C2(O)C(=O)NCc2ccco2)cc1 (configuration not stated)	-10.1% (inactive)	–
FC(F)(F)c1cccc(-c2cn[nH]c2C2CCCN(Cc3cccn3-c3ccccn3)C2)c1 (configuration not stated)	-7.96% [at 9.04 µM]	–
Cc1cc(=O)oc2ccc(OCC(=O)O)cc12	2.43% (inactive)	–
CCOc1ccc(C2CC(=O)c3c([nH]c(C(=O)OCc4ccccc4)c3C)C2)cc1 (configuration not stated)	–	13 µM (active)
Cn1cc(CCC(=O)N2CCCC(C(=O)c3ccc(C(C)(C)C)cc3)C2)cn1 (configuration not stated)	–	25.9 µM (active)
O=S(=O)(/C=C/c1ccccc1)N1CCNCC1	-4.52% (inactive)	–
O=C1/C(=C/c2ccc(F)cc2)SC(=S)N1NS(=O)(=O)c1ccccc1	-3.85% (inactive)	–
COc1ccc(C2CC(c3ccccc3)Nc3ncnn32)cc1 (configuration not stated)	-21.6% (inactive)	–
O=C(COc1coc(CN2CCN(c3ccccc3)CC2)cc1=O)N1CCc2ccccc21	-5.85% (inactive)	–
Cc1ccc(-n2ncc3c(N4CCN(c5ccc(F)cc5)CC4)ncnc32)c(C)c1	–	11.6 µM (active)
CCN(CC)C(=O)[C@H]1C[C@H](CC(=O)NCC23CC4CC(CC(C4)C2)C3)C(=O)N2CCc3c([nH]c4cc(CCC(=O)N(C)C)ccc34)[C@]12C	–	20.6 µM (active)

Structure (SMILES)	activity change, negative = growth inhibition	Potency
COc1cccc(COC(=O)C2CCN(S(=O)(=O)c3ccc(Cl)cc3)CC2)c1OC	-13.8% (inactive)	–
O=S(=O)(c1ccc(OCC(O)CN2CCN(c3ccccc3Cl)CC2)cc1)N1CCOCC1 (configuration not stated)	–	14.6 µM (active)
COc1ccc(C)cc1S(=O)(=O)N1CCN(S(=O)(=O)c2cc(C(=O)O)ccc2C)CC1	-0.611% (inactive)	–
O=C(Nc1cccnc1)c1ccc(Cl)c([N+](=O)[O-])c1	10% (inactive)	–
Cc1cc(C(=O)COC(=O)C2CC2)c(C)n1-c1ccc(F)cc1	-3.09% (inactive)	–
CC(C)C[C@H](NC(=O)N1CCn2c1nc1ccccc12)C(=O)NC1CC1	-19.7% (inactive)	–
CS(=O)(=O)c1ccc(C(=O)NNC(=O)c2cccs2)cc1	-1.13% (inactive)	–
CC(CC(=O)N1CCN(c2ccccc2)CC1)S(=O)(=O)c1ccc2c(c1)NC(=O)CS2 (configuration not stated)	–	23.1 µM (active)
Cc1ccc(C)c(N2CCN(C(=O)CCCCn3c(=O)[nH]c4ccccc4c3=O)CC2)c1	–	16.4 µM (active)
CC(C)(C)N(CC#CCC(O)(c1ccccc1)C1CCCC1)CCO (configuration not stated)	-0.352% (inactive)	–
CCOc1cc(NC(=S)NCCCOC)c(OCC)cc1NC(=O)c1ccco1	-14.1% (inactive)	–
O=C(c1cccs1)N(C(=O)c1cccs1)c1ccccn1	2.25% (inactive)	–
O=C(CN1CCc2ccccc21)NC(c1ccccc1)c1ccccc1	–	inactive
O=Cc1c(N2CCN(c3cccc(Cl)c3)CC2)nc2ccccn2c1=O	-27.9% (inactive)	–
CCC1(CC)Cc2ccccc2-c2nc3ccccc3c(=O)n21	–	18.4 µM (active)
CC(=O)c1c(C)n(-c2ccc(C)cc2)c2ccc(O)cc12	-5.03% (inactive)	–
O=C(c1ccncc1)N1CCN(c2ccc3ccccc3n2)CC1	-24.9% (inactive)	–
Cc1nn(CC(=O)NCCc2ccccc2)c(=O)c2cc3occc3n12	1.61% (inactive)	–
COc1ccc(-c2nc(CS(=O)CC(=O)NCc3cccnc3)c(C)o2)cc1OC (configuration not stated)	-7.55% (inactive)	–
CC1(C)CC(=O)C=C(c2ccccc2CO)C1=O	-22% (inactive)	–
CNc1ccc(-c2nc(-c3ccco3)no2)cc1[N+](=O)[O-]	-19.2% (inactive)	–
O=C(CC1C(=O)N(c2ccccc2)C(=O)N1CCc1cccs1)Nc1ccc(F)cc1 (configuration not stated)	-4.18% (inactive)	–
CCCCOC(=O)c1ccc(N2C(=O)CC(N3CCN(C/C=C/c4ccccc4)CC3)C2=O)cc1 (configuration not stated)	-15.8% (inactive)	–
Cc1[nH]c(=O)c(C(=O)/C=C/c2ccccc2)c2c1CCCC2	–	5.8 µM (active)
Cn1c(=O)c2c(nc(NCc3ccccc3)n2CC(N)=O)n(C)c1=O	-18% (inactive)	–
Cc1cccc(N=Nc2c(C)[nH]n(-c3ccccc3)c2=O)c1	2.08% (inactive)	–
